Assay outcomes deposited in PubChem BioAssay by National Center for Advancing Translational Sciences (NCATS).
Six1-Eya2 inh: qHTS Assay for Inhibitors of the Six1/Eya2 Interaction. activity change, % (test concentration not listed). AlphaScreen GST-Six1/His-Eya2 binding, biochemical; active compounds read low. 360,000 tested, 0.56% active. Homeobox protein SIX1 (Homo sapiens) + Protein phosphatase EYA2 (Homo sapiens), …; in the data active = activity change below about -65%; inconclusive = mostly about -30% to -63%; note: % is set by controls: 0 for no effect and ±100 for the full control effect
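Compounds are tested against tagged Six1 and Eya2 proteins bridged by glutathione donor and nickel acceptor beads; after a one-hour incubation at 37 °C without light, AlphaScreen emission is recorded.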
BAZ2B block: qHTS Assay for Inhibitors of BAZ2B; AlphaScreen BAZ2B-H3K14Ac peptide displacement; Potency, µM (highest dose often 114 µM), for inactives: top-dose activity change, negative = inhibition, actives largely listed as inhibitors; 360,000 tested, 4.4% active; Bromodomain adjacent to zinc finger domain protein 2B (Homo sapiens), Q9UIF8; note: potency is the fitted concentration of half-maximal effect; % is set by controls: 0 for no effect and ±100 for the full control effect; nearly all actives have a fitted effect of over 60% in size
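Compounds, titrated to a top concentration of 110 uM, were incubated 30 min at room temperature with preformed BAZ2B/acetyl-K14 H3 peptide complex (50 nM each). Proximity signal was measured by AlphaScreen after 20 min with beads.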
G9a inh: qHTS Assay for Inhibitors of Histone Lysine Methyltransferase G9a | 350,000 tested, 8.8% active | Potency, µM (titrated, usually from 102 µM), for inactives: at the highest dose activity, negative = inhibition, hits mostly inhibitors | AID 504332, 2011 | G9a H3K9 monomethylation, AlphaScreen, 2 h; note: potency is the fitted concentration of half-maximal effect; % is set by controls: 0 for no effect and ±100 for the full control effect; nearly all actives have a fitted effect of over 75% in size
Target sequence (Q96KQ7 913-1193 limits assumed): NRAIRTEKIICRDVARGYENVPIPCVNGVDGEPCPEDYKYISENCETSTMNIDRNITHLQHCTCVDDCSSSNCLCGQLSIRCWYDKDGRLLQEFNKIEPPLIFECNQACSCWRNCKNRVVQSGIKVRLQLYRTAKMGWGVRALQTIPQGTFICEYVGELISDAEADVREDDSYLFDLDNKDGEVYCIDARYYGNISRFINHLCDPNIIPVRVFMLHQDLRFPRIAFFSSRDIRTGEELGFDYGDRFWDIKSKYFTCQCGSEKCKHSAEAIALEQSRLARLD
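G9a (20 nM) preincubated 15 min RT with compounds, then 500 nM biotinylated H3K9 peptide and 20 uM SAM added; 2 h RT reaction. Monomethyl-H3K9 product detected by AlphaScreen with anti-H3K9me1 antibody, streptavidin donor and anti-rabbit IgG acceptor beads.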
HP1b binding inh: HTS for Inhibitors of HP1-beta Chromodomain Interactions with Methylated Histone Tails; Chromobox protein homolog 1 (Homo sapiens), P83916; AlphaScreen HP1-beta / biotin-H3K9me3 peptide binding; Potency, µM (top dose mostly 114 µM), inactives show at the highest dose activity change, negative = inhibition, actives largely listed as inhibitors; 390,000 tested, 0.56% active; note: potency is the fitted concentration of half-maximal effect; nearly all actives have a fitted effect of over 70% in size
Target sequence (P83916 whole entry, looked up): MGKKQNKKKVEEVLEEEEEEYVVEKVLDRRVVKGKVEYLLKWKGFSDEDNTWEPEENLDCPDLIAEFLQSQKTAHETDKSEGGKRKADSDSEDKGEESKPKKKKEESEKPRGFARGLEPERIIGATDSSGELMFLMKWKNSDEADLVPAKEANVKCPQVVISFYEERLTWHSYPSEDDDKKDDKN
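AlphaScreen: HP1-beta (50 nM) preformed 30 min with biotin-H3(1-18)K9me3 peptide (50 nM) in PBS pH 7.4, 0.01% Tween-20. Compound added for 30 min at RT, then streptavidin donor/nickel chelate acceptor beads (10 ug/mL) for 30 min.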
CtBP-E1A blk: qHTS Assay for Inhibitors of the CtBP/E1A Interaction; 340,000 tested, 0.49% active; AlphaScreen GST-E1A/His-CtBP binding, 1536-well; active compounds read low; AID 651724, 2012; activity change, % (no concentration beside the values); CtBP / adenovirus E1A interaction (AlphaScreen); in the data active = activity change below about -65%; inconclusive = mostly about -30% to -63%; note: % is set by controls: 0 for no effect and ±100 for the full control effect
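Homogeneous bead-based format: GST-tagged E1A captured on glutathione donor beads, His-tagged CtBP on nickel acceptor beads; compounds precede bead addition by 2 h at 37 °C.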
JMJD2A Tudor inh: qHTS Assay for Inhibitors of JMJD2A-Tudor Domain. AlphaScreen JMJD2A-Tudor / H3K4me3 peptide binding. Potency, µM (titrated, usually from 114 µM), for inactives: top-dose activity change, negative = inhibition, hits mostly inhibitors. 390,000 tested, 4.4% active. AID 504339, 2011; note: potency is the fitted concentration of half-maximal effect; % is set by controls: 0 for no effect and ±100 for the full control effect; nearly all actives have a fitted effect of over 50% in size
* marks the source's active call; other numbers are inactive results; ? = inconclusive; · = not tested or not shown; [ ] = dose if it differs, or a comment. Rows were chosen to be rich in hits. Some 10% of all compounds tested hit in one or more screens of this group. Unless noted, calls come from the whole dose curve; as a rule, active = well fitted inhibition curve with a large enough effect; inconclusive = small, poorly fitted or top-dose-only effect; inactive = no such curve, though single readings can be large or run the other way.

SMILES	Six1-Eya2 inh	BAZ2B block	G9a inh	HP1b binding inh	CtBP-E1A blk	JMJD2A Tudor inh
Cc1ccc(C(c2nnnn2CC2CCCO2)N2CCN(C(=O)c3ccco3)CC2)cc1 (stereo not drawn)	-1.8	-35.1%	75.7%[59 µM]	40.5%	7.6	-3.8%
COCCn1c(SCC(=O)Nc2ccc(Br)cc2)nc2c([nH]c3ccccc32)c1=O	·	5.6%	11.4%[59 µM]	27.1%[57 µM]	·	-8.1%
Cc1cc(C)c(S(=O)(=O)NCC(c2cccs2)S(=O)(=O)c2ccccc2)c(C)c1 (stereo not drawn)	·	-4.4%	-1.5%[59 µM]	75.7%	·	-8.4%
COc1ccccc1CN1C(=O)CNC1=S	4.6	-4.1%	-0.8%	14.6%[57 µM]	·	-12.5%
O=C(/C=C/c1ccccc1)N1CCN(Cc2cc(=O)n3nc(-c4ccccc4)sc3n2)CC1	·	-1.8%	-8.4%[59 µM]	28.0%[57 µM]	·	-5.2%
COC(=O)c1cn(C)c2ccc(S(=O)(=O)N3CCCC3)cc2c1=O	-3.8	?	50.1µM*	6.0%	3.2	-16.4%
O=C(CSCCc1ccccn1)Nc1ccccn1	-0.8	-2.3%	56.2µM*	51.0%	12.0	-7.6%
CC(C)c1ccc(NC(=O)c2cc(S(=O)(=O)N3CCCCC3)cn2C)cc1	·	-1.9%	3.7%[59 µM]	21.7%[57 µM]	·	-18.8%
Cc1ccc(NC(=O)CN2C(=O)C(c3ccc(C(C)(C)C)cc3)=NC2(C)C)cc1	·	2.3%	-4.5%[59 µM]	36.2%	·	-7.4%
Cc1cc(N=Nc2ccc(Cl)cc2)cc(CN2CCCC2)c1O	?	10µM*	·	20µM*	?	28.2µM*
COc1ccc(C(=O)/C(C#N)=N/Nc2ccccc2[N+](=O)[O-])cc1	0.0	-29.0%	?	10.7%	-19.1	-22.9%
S=c1[nH]nc(COc2ccccc2)n1/N=C/c1ccc(Cl)cc1Cl	-6.7	4.5%	?	1.8%	8.8	-14.2%
O=C(NCc1ccco1)c1cccc(NC(=O)c2ccco2)c1	-19.3	-32.1%	56.2µM*	-1.7%	-24.7	-29.1%
O=S(=O)(Nc1c(Br)cc(Br)c2cccnc12)C1CCCCC1	·	·	·	37.6%	·	12.3%
COc1ccc(CCn2c(-n3nc(C)cc3C)nc3c2c(=O)[nH]c(=O)n3C)cc1	-18.3	·	·	-13.5%	-6.7	3.16µM*
Cc1cc(NC(=O)CCCS(=O)(=O)c2nc(-c3cccs3)cc(C(F)(F)F)n2)no1	-4.2	-3.9%	50.1µM*	83.8%	-0.4	-11.9%
Cc1ccc(-n2c(SCCN)nnc2-c2cccc(C)c2)cc1	-2.3	79.4µM*	4.8%[59 µM]	42.9%	-9.3	-16.2%[11.4 µM]
Cc1csc(NC(=O)NCC2CCCC(CNC(=O)Nc3nc(C)cs3)C2)n1 (stereo not drawn)	-23.0	-29.8%	14.1µM*	1.1%	-14.7	-28.7%
COc1cc(OC)c(OC)cc1CNc1sc2c(c1C(=O)Nc1ccccc1OC)CCC2	·	-32.0%	12.6µM*	19.3%	·	?
COc1ccc(S(=O)(=O)N2CCC(N3CCN(Cc4ccc(F)cc4)C(=O)C3=O)CC2)cc1	·	-4.3%	-25.3%[59 µM]	25.5%	·	-5.6%
CCC(CC)N1CCN(CC2CC=CCC2)CC1 (stereo not drawn)	-8.2	·	10µM*	?	4.2	1.78µM*
O=S(=O)(Nc1cc(F)ccc1F)c1ccc2[nH]c3c(c2c1)CCCCC3	·	39.8µM*	?	-25.5%	·	?
O=C1C(O)=C(O)C(=O)c2ccccc21	5.1	·	·	?	15.6	56.2µM*
CCc1cccc(-n2nnc(-c3nc(-c4cccs4)no3)c2N)c1	·	1.9%	4.1%[59 µM]	43.8%	·	5.1%
COc1ccc(-c2cn3cccnc3n2)cc1NC(=O)c1c(F)cccc1F	·	2.8%	-4.4%[59 µM]	27.0%[57 µM]	·	-2.3%
